In PubChem BioAssay (NCATS):
Results filed as inconclusive are left out. Where a call stands in place of a potency, no number is given. Activity calls are given as the source filed them. The call rests on the fitted dose curve; in most records, active means well fitted inhibition curve with a large enough effect; inconclusive means small, poorly fitted or top-dose-only effect; inactive means flat fitted curve, though single readings scatter.

Target: Lysine-specific demethylase 5B (Homo sapiens) (UniProt Q9UGL1)
Sequence (Q9UGL1 whole entry, looked up): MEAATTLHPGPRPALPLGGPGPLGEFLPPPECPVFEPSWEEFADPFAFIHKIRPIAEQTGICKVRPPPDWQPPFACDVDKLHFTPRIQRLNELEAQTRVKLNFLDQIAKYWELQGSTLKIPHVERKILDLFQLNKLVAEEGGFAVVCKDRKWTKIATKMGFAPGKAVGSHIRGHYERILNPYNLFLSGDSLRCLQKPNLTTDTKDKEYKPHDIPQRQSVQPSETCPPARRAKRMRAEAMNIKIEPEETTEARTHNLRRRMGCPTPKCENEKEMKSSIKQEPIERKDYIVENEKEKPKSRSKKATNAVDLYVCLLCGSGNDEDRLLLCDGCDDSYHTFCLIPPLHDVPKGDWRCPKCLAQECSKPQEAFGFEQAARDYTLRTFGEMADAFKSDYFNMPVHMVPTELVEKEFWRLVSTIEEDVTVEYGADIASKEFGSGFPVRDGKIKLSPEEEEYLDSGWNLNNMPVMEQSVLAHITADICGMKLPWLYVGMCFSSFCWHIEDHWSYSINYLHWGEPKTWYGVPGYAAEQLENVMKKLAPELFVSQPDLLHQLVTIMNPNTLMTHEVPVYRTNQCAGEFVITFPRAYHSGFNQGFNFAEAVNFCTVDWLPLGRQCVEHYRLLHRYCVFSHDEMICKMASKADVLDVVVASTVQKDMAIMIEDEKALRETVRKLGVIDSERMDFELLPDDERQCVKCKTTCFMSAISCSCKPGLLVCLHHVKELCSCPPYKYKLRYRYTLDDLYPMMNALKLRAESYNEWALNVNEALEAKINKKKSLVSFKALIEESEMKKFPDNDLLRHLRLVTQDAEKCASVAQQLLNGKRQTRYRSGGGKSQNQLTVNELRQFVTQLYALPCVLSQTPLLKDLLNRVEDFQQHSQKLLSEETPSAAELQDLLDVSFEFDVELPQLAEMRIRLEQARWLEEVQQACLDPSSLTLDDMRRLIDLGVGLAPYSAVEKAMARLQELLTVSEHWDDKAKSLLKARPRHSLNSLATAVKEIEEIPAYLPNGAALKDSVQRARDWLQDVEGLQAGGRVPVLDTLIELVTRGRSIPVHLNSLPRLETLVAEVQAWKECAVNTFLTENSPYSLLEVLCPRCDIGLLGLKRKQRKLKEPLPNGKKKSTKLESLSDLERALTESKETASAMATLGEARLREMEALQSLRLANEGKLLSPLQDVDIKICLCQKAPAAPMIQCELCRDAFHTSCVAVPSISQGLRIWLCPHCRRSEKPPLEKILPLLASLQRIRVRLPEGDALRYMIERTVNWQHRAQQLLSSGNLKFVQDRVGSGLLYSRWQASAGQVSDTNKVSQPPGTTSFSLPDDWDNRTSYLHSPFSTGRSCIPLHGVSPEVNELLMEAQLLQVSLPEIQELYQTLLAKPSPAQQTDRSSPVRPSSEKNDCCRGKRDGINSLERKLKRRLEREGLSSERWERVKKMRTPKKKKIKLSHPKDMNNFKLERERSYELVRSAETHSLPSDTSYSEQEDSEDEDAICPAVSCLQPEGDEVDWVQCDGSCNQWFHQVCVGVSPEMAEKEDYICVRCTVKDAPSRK
Experiment: Optimization screen for KDM5B Histone Demethylases FDH coupled qHTS against the LOPAC library (AID 1347166)
Outline: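 KDM5BDeltaAP (200nM final) preincubated 10 min with compound, then 12.5uM H3K4Me3, 25uM a-ketoglutarate, ascorbate, Fe(II), NAD+ and FDH added; 50mM HEPES pH 7.5, 0.01% Tween-20. NADH fluorescence (340/450 nm) change over 30 min, room temperature.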

Row | SMILES | Potency
1 | CCCN(CCC)C(=O)C(CCC(=O)O)NC(=O)c1ccccc1 (stereo unspecified) | inactive
2 | Cc1scc2c1N(C(=O)CN1CCN(C)CC1)c1ccccc1NC2=O | inactive
3 | O=C(O)CN(CCOCCOCCN(CC(=O)O)CC(=O)O)CC(=O)O | inactive
4 | Cc1ccc(Cl)c(Nc2ccccc2C(=O)O)c1Cl | inactive
5 | c1ccc2c(c1)CCCC2C1=NCCN1 (stereo unspecified) | inactive
6 | CO[C@@]1(NC(=O)CSCC#N)C(=O)N2C(C(=O)O)=C(CSc3nnnn3C)CS[C@@H]21 | inactive
7 | CN1CCN(C2=Nc3ccccc3Oc3ccc(Cl)cc32)CC1 | inactive
8 | OC(CCN1CCCCC1)(c1ccccc1)C1CCCCC1 (stereo unspecified) | inactive
9 | CNC1(C)C2CCC(C2)C1(C)C (stereo unspecified) | inactive
10 | COc1cc(C(=O)OCCCN2CCCN(CCCOC(=O)c3cc(OC)c(OC)c(OC)c3)CC2)cc(OC)c1OC | inactive
11 | CSc1ccc(C(=O)c2[nH]c(=O)[nH]c2C)cc1 | inactive
12 | CC[N+](C)(C)c1cccc(O)c1 | inactive
13 | CCCCNc1c(C(=O)OCC)c(C)nc2c1cnn2CC | inactive
14 | NC(N)=N/N=C/c1c(Cl)cccc1Cl | inactive
15 | CCCCNc1ccc(C(=O)OCCN(C)C)cc1 | inactive
16 | CC(C)(C)c1ccc(C(=O)CCCN2CCC(OC(c3ccccc3)c3ccccc3)CC2)cc1 | inactive
